These results are taken from ChEMBL document CHEMBL1157539, “Thousands of chemical starting points for antimalarial lead identification” (Nature, 2010).

Over roughly 13,000 compounds, “IFI” has its median near 4; the highest 2% begin near 17. The list comes from a sample in which the highest values are over-represented; it also holds similar structures and randomly drawn compounds.

The assay can be described thus: GSK_TCMDC: Inhibition Frequency Index (IFI). The number of non-kinase HTS assays where a compound showed > 50 % inhibition, expressed as a percentage of the number of such assays in which the compound was tested. It is filed as functional.
With `CCCNCc1ccc(-c2ccc(CN(CCOC)C(=O)c3cccc(C#N)c3)cc2)nc1`, the IFI is 0.7%.

On to `Nc1nc2c(ncn2COC(COCc2ccccc2)COCc2ccccc2)c(=O)[nH]1.Nc1nc2ncn(COC(COCc3ccccc3)COCc3ccccc3)c2c(=O)[nH]1`, for which the IFI worked out at 0%.

The molecule `CCCCCc1ccc(NC(=O)Nc2ccc(Cn3ncc(N4CCCNCC4)c(Cl)c3=O)cc2)cc1` had an IFI of 9.09%.

Molecule `CCCCCCCOc1ccc(NC(=O)Nc2ccc(Cn3ncc(N4CCCNCC4)c(Cl)c3=O)cc2)cc1` showed an IFI of 19.1%.

`CCCCOC(=O)c1ccc(NC(=O)Nc2ccc(Cn3ncc(N4CCCNCC4)c(Cl)c3=O)cc2)cc1` returned an IFI of 5.97%.

For the molecule `Cc1[nH]c(C)c(-c2ccc(OCCCc3ccccn3)cc2)c(=O)c1Br`, the IFI is 0%.

`COc1ccc(NC(=O)c2ccc(-c3ccc(-c4cccnc4)cc3)c(C)c2)cc1OCCN(C)C` yielded an IFI of 6.9%.

Take `COC(=O)c1ccc2nc(-c3cc(-c4cccc(-c5ccccc5)c4)cnc3N)[nH]c2c1`: the IFI was 2.94%.

For the molecule `COC(=O)c1ccc(-c2ccc(-c3cccnc3)cc2C)cc1`, the IFI turned out to be 21.7%.

Turning to `Cc1ccccc1Nc1nc(Nc2ccccc2)c2ccccc2n1`, the IFI is 3.65%.

In the case of `O=C1c2cc(I)ccc2SC1c1ccccc1` (stereo not drawn), the IFI amounted to 1.43%.

In turn, `O=S(=O)(NCCN1CCCC1)c1cccc(-c2ccc(CNCc3ccccc3)cc2)c1` gave an IFI of 5.88%.

In turn, `O=[N+]([O-])c1cccc(C(Nc2ccccn2)c2ccc3cccnc3c2O)c1` (stereo not drawn) displayed an IFI of 8.74%.

Molecule `CC1(CCc2ccccc2)N=C(N)N=C(N)C1c1ccc(Cl)c(Cl)c1` (stereo not drawn) registered an IFI of 2.94%.

`CC1(CCc2ccccc2)N=C(N)N(Cc2ccccc2)C(=O)C1c1ccc(Cl)c(Cl)c1` (stereo not drawn) had an IFI of 19.2%.

The molecule `CC1(C)N=C(N)N=C(N)C1c1ccc(Cl)c(Cl)c1` (stereo not drawn) gave an IFI of 1.43%.

Molecule `CCC1(c2ccccc2)N=C(N)N(CCCc2ccccc2)C1=O` (stereo not drawn) yielded an IFI of 7.14%.

On to `CCCCCCC1(C)N=C(N)N=C(N)C1c1ccc(Cl)c(Cl)c1` (stereo not drawn), for which the IFI is 2.78%.

Take `CC1(CCc2ccccc2)N=C(Nc2ccc(Cl)cc2)N=C(N)C1c1ccc(Cl)c(Cl)c1` (stereo not drawn): the IFI came out at 26.6%.

Turning to `NS(=O)(=O)c1cccc(-c2ccc3nccc(-c4cccc(S(N)(=O)=O)c4)c3c2)c1`, the IFI is 0%.

In the case of `Cn1c(N=C2NC3(c4ccccn4)NC(=Nc4nc5ccccc5n4C)NC3(c3ccccn3)N2)nc2ccccc21` (stereo not drawn), the IFI amounted to 3.6%.

Consider `Cc1cccc(-c2nn(-c3ccccc3)c3[nH]c(=O)c(CN4CCSCC4)cc23)c1`, for which the IFI was 1.82%.

In turn, `CC1(CCN2CCC(c3c[nH]c4cnccc34)CC2)CCCc2c(Br)cccc2C1=O` (stereo not drawn) yielded an IFI of 8.51%.

With `Cc1cc(SC(C)(C)C)cc2c(Cl)c(C(N)=O)cnc12`, the IFI was 32.5%.

In the case of `Cc1cc(C)c2ncc(C(=O)O)c(O)c2c1`, the IFI is 1.46%.

In the case of `Oc1ccc(CCCNc2nc(NCc3ccccc3-c3ccccc3)nc(NC3CCNCC3)n2)cc1`, the IFI was 15.2%.

With `COc1ccccc1-n1ccnc1SCC(=O)Nc1cccc(C(F)(F)F)c1`, the IFI came to 5.93%.

As to `CC(CCON1C(N)=NC(N)=NC1(C)C)c1ccc(Cl)c(Cl)c1` (stereo not drawn), the IFI was determined as 7.09%.

For the molecule `Clc1ccc(OCCC2CCN(CCCCCCCN3CCC(CCOc4ccc(Cl)c(Cl)c4)CC3)CC2)cc1Cl`, the IFI turned out to be 18.6%.

For the molecule `O=C(/C=C/c1ccc(Cl)c(Cl)c1)NCCCCCN1CCC(CCNC(=O)/C=C/c2ccc(Cl)c(Cl)c2)CC1`, the IFI stood at 11.2%.

Regarding `Clc1ccc(OCCC2CCN(CCCCCCN3CCCCC3)CC2)cc1Cl`, the IFI was determined as 9.87%.

For `CCCNCc1ccc(-c2ccc(CN(CC3CCCO3)C(=O)C3CC(=O)c4ccccc43)cc2)nc1` (stereo not drawn), the IFI is 1.41%.

Turning to `CCN(CC)CCN(Cc1ccc(-c2ccc(C(F)(F)F)cc2)cc1)C(=O)Cn1c(CCc2cc(F)c(F)c(F)c2)nc(=O)c2ccccc21`, the IFI came out at 6.67%.

With `Cc1noc(C)c1-c1ccc2c(Nc3ccc([N+](=O)[O-])cc3)c(C(N)=O)cnc2c1`, the IFI was 1.63%.

Take `N#Cc1cc(C(=O)c2cc(Cl)ccc2O)cn(-c2cccc(C(F)(F)F)c2)c1=O`: the IFI was 7.44%.

For `COc1ccc(O)c(C(=O)c2cc(C#N)c(=O)n(-c3ccc(Oc4ccccc4)cc3)c2)c1`, the IFI came out at 3.52%.

The molecule `N#Cc1cc(C(=O)c2cc(Br)ccc2O)cn(-c2cc(Cl)cc(Cl)c2)c1=O` came in with an IFI of 20.6%.

With `N#Cc1cc(C(=O)c2cc(Cl)ccc2O)cn(-c2cc(Cl)cc(Cl)c2)c1=O`, the IFI stood at 17.4%.

Turning to `CCc1ccc(-n2cc(C(=O)c3cc(Br)ccc3O)cc(C#N)c2=O)cc1`, the IFI was found to be 15.9%.

In turn, `COc1ccc(-n2cc(C(=O)c3cc(Br)ccc3O)cc(C#N)c2=O)cc1Cl` had an IFI of 14.8%.

For the molecule `COc1ccc2ccccc2c1C=NN=c1cc(C)[nH]c2c(C)cccc12`, the IFI is 1.48%.

For the molecule `COc1ccc(Cn2c(Nc3cccc(C(F)(F)F)c3)nc3cc(C(=O)NCCCN(C)C)ccc32)cc1Cl`, the IFI worked out at 2.14%.

Regarding `NCC1CCCN1Cc1cccc(-c2cccc(-c3nc4cc(F)ccc4[nH]3)c2)c1` (stereo not drawn), the IFI stood at 5%.

`O=C(Cn1c(CCc2cccc(F)c2F)nc(=O)c2ccccc21)N(Cc1ccc(-c2ccc(C(F)(F)F)cc2)cc1)C1CCN(C2=NCCS2)CC1` came in with an IFI of 12.5%.

As to `CN1CCC(N2CCN(Cc3cccc(-c4ccc(-c5nc6cc(C(F)(F)F)ccc6[nH]5)cc4)c3)CC2)CC1`, the IFI amounted to 9.72%.

`CCCCNc1c(C(=O)OCC)c(C)nc2c1[nH]c1ccccc12`: the IFI was 2.17%.

With `CCCCNc1cc(C)nc(NCc2ccccc2)n1`, the IFI came out at 9.72%.

In turn, `CCCCNc1cc(NCCCC)c2c(n1)[nH]c1ccccc12` had an IFI of 19.4%.

The molecule `Nc1ccc2[nH]cc(C3CCN(CCC4CCN(C(=O)/C=C/c5ccc(Cl)c(Cl)c5)CC4)CC3)c2n1` registered an IFI of 8.76%.

`FC(F)(F)COc1c(CNCCCCCCNCc2ccc3ccccc3c2OCC(F)(F)F)ccc2ccccc12` showed an IFI of 14.9%.

Molecule `FC(F)(F)COc1c(CCNCCCCNCCc2ccc3ccccc3c2OCC(F)(F)F)ccc2ccccc12` displayed an IFI of 19.3%.

On to `Cc1cc(N[C@@H](CC(C)C)C(=O)NCc2cccc(F)c2)nc(NCCc2ccccc2)n1`, for which the IFI amounted to 17.1%.

With `N=C(N)c1ccc2[nH]c(SCc3ccccc3)nc2c1`, the IFI was found to be 0.94%.

With `O=C(/C=C/c1ccc(Cl)c(Cl)c1)NC1CCC(CN2CCC(c3nc4cccnc4[nH]3)CC2)CC1` (stereo not drawn), the IFI was determined as 4.96%.

Molecule `FC(F)(F)COc1ccc2ccccc2c1CNCCCCCCNCc1c(OCC(F)(F)F)ccc2ccccc12` yielded an IFI of 14.9%.

As to `CCN(CC)CCCNC(=O)/C(=C/C=C/c1cc2cc(Cl)c(Cl)cc2[nH]1)OC`, the IFI turned out to be 8.46%.

`Fc1ccc2[nH]c(-c3cccc(-c4ccc(CN5CCN(c6ccncc6)CC5)cc4)c3)nc2c1` displayed an IFI of 5.63%.

In turn, `Cc1ccc(CNC(=O)[C@H](CC(C)C)Nc2cc(C)nc(NCC3CCCCC3)n2)cc1` displayed an IFI of 19.1%.

For `Cc1cc(N[C@@H](Cc2ccccc2)C(=O)NCCc2ccccc2)nc(NCCOc2ccccc2)n1`, the IFI amounted to 7.5%.

For `Cc1cc(N[C@@H](Cc2ccccc2)C(=O)NCc2cccc(F)c2)nc(NCc2ccccc2C)n1`, the IFI was 4.88%.

`CCCOc1ccc(CNCCCCCCNCc2ccc(OCCC)c3ccccc23)c2ccccc12`: the IFI amounted to 15.6%.

In turn, `O=C(NCCc1cccc(Cl)c1Cl)c1cnc(N2CCN(c3ccncc3)CC2)c(Cl)c1` registered an IFI of 20%.

`c1ccc(COc2ccc(C3CCCCC3)cc2)nc1`: the IFI was 2.9%.

`CCC(=O)NC(c1ccco1)c1cc(Cl)c2cccnc2c1O` (stereo not drawn) returned an IFI of 4.35%.

The molecule `COc1ccc(-c2cccc(NC(=O)c3cccc(C#N)c3)c2)cc1CN1CCC(O)CC1` came in with an IFI of 0%.

`CCCCC(CCCC)CN1C(=O)C(c2ccccc2)(c2ccccc2)N=C1N` showed an IFI of 20.9%.

Take `COc1ccc2[nH]ccc(=NN=Cc3ccc(Cl)cc3)c2c1`: the IFI came out at 0.74%.

`N=C(NCC1CC1c1ccccc1)c1cccc(C(=N)NCC2CC2c2ccccc2)n1` (stereo not drawn) registered an IFI of 5.65%.

In turn, `CCN(CC)CCN(Cc1ccc(-c2ccc(C(F)(F)F)cc2)cc1)C(=O)Cn1c(CCc2c(F)ccc(F)c2F)nc(=O)c2ccccc21` had an IFI of 9.09%.

Turning to `CS(=O)(=O)NCCCNCc1ccc(-c2ccc(-c3nc4cc(C(F)(F)F)ccc4[nH]3)cc2)cc1`, the IFI was found to be 5.94%.

With `Cc1cc(N[C@@H](CC(C)C)C(=O)NCc2cccc(F)c2)nc(NCC2CCCCC2)n1`, the IFI turned out to be 18.6%.

In the case of `Cc1cccc(CNc2nc(C)cc(N[C@@H](CC(C)C)C(=O)NCc3cccc(F)c3)n2)c1`, the IFI came out at 9.52%.

Regarding `Cc1ccccc1CCNC(=O)c1ccc(N2CCN(c3ccncc3)CC2)nc1`, the IFI amounted to 2.08%.

On to `COc1ccc(CCCN2C(=O)C(c3ccccc3)(c3ccccc3)N=C2N)cc1`, for which the IFI was found to be 8.65%.

Molecule `Oc1ccc(-c2cc(COc3ccccc3C(F)(F)F)c(C3=CCNCC3)cc2COc2ccccc2C(F)(F)F)cc1` gave an IFI of 17.3%.

Molecule `FC(F)(F)COc1ccc(CNCCCCCCNCc2ccc(OCC(F)(F)F)c3ccccc23)c2ccccc12` returned an IFI of 21%.

Molecule `Oc1ccc2nc(NCCCc3ccccc3)nc(NCCc3ccccc3)c2c1` registered an IFI of 14.1%.

Molecule `Cc1cc(N[C@@H](Cc2ccccc2)C(=O)NCc2cccs2)nc(NCC2CCCCC2)n1` displayed an IFI of 16.3%.

The molecule `Cc1cc(N[C@@H](Cc2ccccc2)C(=O)NCc2cccc(F)c2)nc(NCC2CCCCC2)n1` had an IFI of 27.9%.

Molecule `Cc1ccc(C)c(S(=O)(=O)Nc2ccc(Br)cc2C(=O)Nc2cccc(C(F)(F)F)c2)c1` showed an IFI of 21.1%.

`Fc1ccc2[nH]c(-c3cccc(-c4cccc(CN5CCN(c6ccncc6)CC5)c4)c3)nc2c1`: the IFI turned out to be 13.6%.

As for `Cc1ccc2c(=NN=Cc3cccc(Cl)c3)cc(C)[nH]c2c1`, the IFI worked out at 10.1%.

The molecule `COc1ccccc1CCNC(=O)c1cnc(N2CCN(c3ccncc3)CC2)c(Cl)c1` displayed an IFI of 10.4%.

`Cc1cc(-c2ccc3c(c2)CCN(CCCOc2ccc4c(c2)CCN4C(=O)/C=C/c2ccccc2Cl)CC3)no1`: the IFI is 10.8%.

Take `CC(C)Cc1cn(-c2nc(-c3nc4ccccc4[nH]3)cs2)c2cc(Cl)ccc12`: the IFI came to 1.18%.

Molecule `CN(C)CCN(C)Cc1ccc(-c2ccc3c(Nc4ccc(F)cc4Cl)ccnc3c2)o1` had an IFI of 9.86%.

As for `CCOc1ccc2c(=NN=Cc3ccccc3OC)cc(C)[nH]c2c1`, the IFI was determined as 3.62%.

For `CC(CNC(=N)c1cccc(C(=N)NCC(C)Oc2cccc(C3CCCCC3)c2)n1)Oc1cccc(C2CCCCC2)c1` (stereo not drawn), the IFI came out at 17.7%.

Turning to `CN(N=Cc1ccccc1)C(=N)NCCCC#Cc1cccc(CN2CCCC2)c1`, the IFI is 4.23%.

On to `COc1ccc(C#Cc2ccc(-c3c(C)[nH]c(C)c(Cl)c3=O)cc2)cc1`, for which the IFI amounted to 0.88%.

Turning to `CO/C(=C\C=C\c1cc2cc(Cl)c(Cl)cc2[nH]1)C(=O)NCCCCN1CCN(c2ccccc2OC)CC1`, the IFI is 19.1%.

Regarding `NCCNc1ccc([N+](=O)[O-])cc1C(=O)Nc1cccc(C(F)(F)F)c1`, the IFI came to 1.45%.

As for `CN(C)CCN(Cc1ccc(-c2ccc(CNCCc3ccccc3)cc2)nc1)C(=O)CCC1CCCC1`, the IFI turned out to be 8.33%.
